Compound activity deposited in PubChem by National Center for Advancing Translational Sciences (NCATS).
PLK1 PBD block: qHTS for Inhibitors of PLK1-PDB (polo-like kinase 1 - polo-box domain): Primary Screen. 360,000 compounds, 2.8% hits. Plk1 PBD binding of FITC phosphopeptide, fluorescence polarization. Potency, µM, inactives show max response, negative = inhibition, hits mostly inhibitors. Serine/threonine-protein kinase PLK1 (Homo sapiens), P53350; further: series mostly up to about 57 µM; on the % scale 0 is the no-effect control and ±100 the full control effect; nearly all actives have a fitted effect of over 65% in size
BRCA1 expr act: qHTS Assay to Identify Small Molecule Activators of BRCA1 Expression; Potency, µM (top dose mostly 46.1 µM), without a hit: at the top dose activation, actives largely listed as activators; MCF7-BRCA1-FFLuc reporter, luminescence, 48 h; response scale: scaled: vehicle 0%, 10 µM genistein 100%; 380,000 compounds, 1.1% hits; further: nearly all actives have a fitted effect of over 80% in size
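Cells: MCF7-BRCA1-FFLuc, 2000/well. Exposure: 48 h, 37 °C, 5% CO2. Read: luminescence, 15 min post-substrate. Controls: genistein 10 microM (maximal activation), DMSO (neutral).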
VDR inhibitor: Inhibitors of the vitamin D receptor (VDR): qHTS; Vitamin D3 receptor (Homo sapiens), P11473; VDR-SRC2-3 peptide fluorescence polarization, 2 h; Potency, µM, inactives show max response, negative = inhibition, usual class: inhibitors; 400,000 compounds, 0.93% hits; AID 504847, 2011; further: on the % scale 0 is the no-effect control and ±100 the full control effect
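Inhibition of the VDR/SRC2-3 peptide interaction is quantified by fluorescence polarization. Compounds (23 nl, pintool) incubate with the reagents for 2 hours at ambient room temperature.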
Tb PFK inh: qHTS Assay to Find Inhibitors of T. brucei phosphofructokinase | ATP-dependent 6-phosphofructokinase (Trypanosoma brucei brucei), O15648 | AID 485367, 2010 | 330,000 compounds, 0.17% hits | Potency, µM (highest dose often 57.5 µM), inactives show at the highest dose activity, negative = inhibition, usual class: inhibitors | T. brucei PFK, ADP-Glo luminescence;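 further: 0% = uninhibited 1x PFK enzyme wells and -100% = no-enzyme wells; nearly all actives have a fitted effect of over 60% in size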
Target sequence (O15648 whole entry, looked up): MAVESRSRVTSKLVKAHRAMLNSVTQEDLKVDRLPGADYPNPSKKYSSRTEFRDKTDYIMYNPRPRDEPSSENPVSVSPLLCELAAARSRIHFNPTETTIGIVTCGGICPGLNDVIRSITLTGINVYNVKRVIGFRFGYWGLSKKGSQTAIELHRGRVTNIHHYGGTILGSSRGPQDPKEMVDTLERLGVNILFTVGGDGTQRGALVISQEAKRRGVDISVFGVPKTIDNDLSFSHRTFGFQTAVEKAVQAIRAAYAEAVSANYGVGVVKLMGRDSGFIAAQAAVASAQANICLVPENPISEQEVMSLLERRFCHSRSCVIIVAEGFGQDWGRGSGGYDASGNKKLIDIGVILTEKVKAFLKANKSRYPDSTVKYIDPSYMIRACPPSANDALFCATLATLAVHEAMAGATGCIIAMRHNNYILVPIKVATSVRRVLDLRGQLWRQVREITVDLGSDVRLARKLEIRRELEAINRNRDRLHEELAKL
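In TEA buffer at pH 8.0 with 5 mM MgCl2, enzyme (1.25 nM) converted F6P (0.5 mM) and ATP (0.1 mM) for 45 min at room temperature. ADP product was read by luciferase luminescence.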
* hit, by the source's call. Shown are actives, neighbours in structure and some others; about 3.9% of the full set was active somewhere. The call rests on the fitted dose curve; in most records, active means well fitted curve in the direction sought with a large enough effect; inconclusive means small, poorly fitted or top-dose-only effect, or another doubt; inactive means no such curve, though single readings can be large; an effect the other way counts as inactive or inconclusive. Potency means the concentration at half of the fitted maximal effect.

Results for CCc1ccc(C2CC(c3ccc(C)cc3)n3nc(N)nc3N2)cc1 (stereo not given) ?
PLK1 PBD block: 24µM*; BRCA1 expr act: 4%; VDR inhibitor: inconclusive

How did COC(=O)c1cc(C(=O)Nc2nnc(CC(C)(C)C)s2)cc([N+](=O)[O-])c1 do in these assays?
PLK1 PBD block: 19µM*; BRCA1 expr act: -16%; VDR inhibitor: -15%; Tb PFK inh: 1%

Results for CN(C)c1ccc(/C=C/C=C2/C=Cc3ccccc32)cc1 ?
BRCA1 expr act: 104%

What do the screens show for `O=C(COc1ccccc1C(=O)O)Nc1cccc2ccccc12`?
PLK1 PBD block: -8%; BRCA1 expr act: 2%; VDR inhibitor: 6%; Tb PFK inh: 14%

What do the screens show for `CCC(c1nc2ccccc2[nH]1)n1c(-c2ccnc(Cl)c2)nc2ccccc21` (stereo not given)?
PLK1 PBD block: -6%

How did CSc1nc(SCC(=O)O)c2sc3nc(-c4ccccc4)c4c(c3c2n1)CCC4 do in these assays?
PLK1 PBD block: 12µM*; BRCA1 expr act: -5%; VDR inhibitor: -12%; Tb PFK inh: 2%

Results for CCn1nc(NS(=O)(=O)c2ccccc2)c2cc3ccccc3nc21 ?
PLK1 PBD block: 27µM*; BRCA1 expr act: -19%; VDR inhibitor: inconclusive; Tb PFK inh: 2%

What do the screens show for `NC(=O)C1CCCN1Cc1ccc2c(c1)OCO2` (stereo not given)?
PLK1 PBD block: -9%; BRCA1 expr act: 3%; VDR inhibitor: 0%

Results for CCOC(=O)c1cc(-c2ccccc2)n(CC(=O)NC2CCC(C)CC2)c1C (stereo not given) ?
VDR inhibitor: 2%

How did O=C(NCCCc1ccccc1)c1cnc2n(c1=O)CCS2 do in these assays?
PLK1 PBD block: inconclusive; BRCA1 expr act: 6.3µM*; VDR inhibitor: 8%; Tb PFK inh: -6%

How did O=C(Nc1nc(-c2ccccn2)cs1)c1ccc2c(c1)OCCO2 do in these assays?
PLK1 PBD block: 5%; BRCA1 expr act: 5%; VDR inhibitor: -6%; Tb PFK inh: 10%

What do the screens show for `COc1ccc(-c2cn3nc(N4CCCC(C(=O)NCc5ccccc5C)C4)sc3n2)cc1` (stereo not given)?
VDR inhibitor: 7%

What do the screens show for `CC(=O)Nc1ccc(SC[C@H](CC(C)C)N2CCN(CCc3ccccc3)CCC2=O)cc1`?
PLK1 PBD block: 19µM*; BRCA1 expr act: -22%; VDR inhibitor: 3%; Tb PFK inh: -18%

How did Cc1cccc2c1N(CCOc1ccccc1Cl)C(=O)C2=O do in these assays?
PLK1 PBD block: -20%; BRCA1 expr act: 3%; VDR inhibitor: inconclusive; Tb PFK inh: 6%

How did COc1cncc(C#Cc2ccccn2)c1 do in these assays?
PLK1 PBD block: -7%; BRCA1 expr act: 4.5µM*

Results for Cn1c(CNC(=O)c2ccc(F)cc2)nc2ccccc21 ?
PLK1 PBD block: 27µM*; BRCA1 expr act: -6%; VDR inhibitor: 79µM*; Tb PFK inh: 8%

How did O=C(O)c1cccc2cc(-c3ccccc3)oc(=O)c12 do in these assays?
PLK1 PBD block: 1%; BRCA1 expr act: 11%; VDR inhibitor: 1%; Tb PFK inh: 18%

How did CCOc1cc(/C=C2/SC(=S)NC2=O)ccc1OC(=O)c1ccco1 do in these assays?
PLK1 PBD block: 21µM*; BRCA1 expr act: 30%; VDR inhibitor: -3%; Tb PFK inh: -3%

What do the screens show for `Cn1cccc1C(=O)NNC(=O)COc1ccccc1F`?
PLK1 PBD block: -5%; BRCA1 expr act: 13µM*; VDR inhibitor: -5%; Tb PFK inh: 4%

Results for c1ccc(-c2cccc(N3CCC4(CCNCC4)CC3)c2)cc1 ?
VDR inhibitor: 89µM*

How did CC(=O)NCCc1nc2cc(NC(=O)c3cccc([N+](=O)[O-])c3)ccc2n1C do in these assays?
PLK1 PBD block: -4%; BRCA1 expr act: 5.6µM*; VDR inhibitor: 4%; Tb PFK inh: 0%

Results for CC(C)CC(=O)Nc1ccc(C(=O)OCc2cc(=O)n3nc(C(C)C)sc3n2)cc1 ?
VDR inhibitor: 16%

Results for Cc1ccc(-n2ncc(C(=O)NCCCN3CCN(C)CC3)c2C2CCN(C(=O)OC(C)(C)C)CC2)cc1 ?
VDR inhibitor: 3%

What do the screens show for `O=C(COC(=O)c1cccc([N+](=O)[O-])c1)NCC1CCCO1` (stereo not given)?
PLK1 PBD block: 27µM*; BRCA1 expr act: -17%; VDR inhibitor: -18%; Tb PFK inh: 5%

What do the screens show for `Cc1[nH][nH]c(=O)c1[C@@H](c1ccccc1[N+](=O)[O-])C(C#N)C#N`?
PLK1 PBD block: 24µM*; BRCA1 expr act: -19%; VDR inhibitor: inconclusive; Tb PFK inh: 9%

How did CSc1ccc(CNC(=O)C2(C)CCCN2CC(C)C)cc1 (stereo not given) do in these assays?
PLK1 PBD block: -5%; BRCA1 expr act: -1%

How did COCCCn1c(SCC(=O)N2CCOCC2)nnc1-c1ccco1 do in these assays?
PLK1 PBD block: 6%; BRCA1 expr act: -2%; VDR inhibitor: 13%; Tb PFK inh: 3%

Results for COc1ccc(N(CC(=O)Nc2ccc3c(c2)OCO3)S(=O)(=O)c2ccc(F)cc2)cc1 ?
PLK1 PBD block: -7%; BRCA1 expr act: -44%; VDR inhibitor: -2%; Tb PFK inh: 6%

What do the screens show for `CCCn1c(SCC(=O)NC(=O)NC(C)(C)C)n[nH]c1=O`?
PLK1 PBD block: 27µM*; BRCA1 expr act: -27%; VDR inhibitor: -14%; Tb PFK inh: -3%

What do the screens show for `Cc1cccc(NC(=O)C2CCN(c3ncnc4c3nc3n4CCCCC3)CC2)n1`?
PLK1 PBD block: 27µM*; BRCA1 expr act: 7%; VDR inhibitor: -24%; Tb PFK inh: -7%

Results for CCOC(=O)c1cc(-c2ccccc2)sc1NC(=O)COC ?
PLK1 PBD block: -18%; BRCA1 expr act: 10%; VDR inhibitor: -16%; Tb PFK inh: -1%

What do the screens show for `COc1cc(-c2nn3c(COc4ccccc4)nnc3s2)cc(OC)c1OC`?
PLK1 PBD block: 27µM*; BRCA1 expr act: -24%; VDR inhibitor: inconclusive; Tb PFK inh: -19%

How did S=C(c1ccc(N2CCOCC2)cc1)N1CCOCC1 do in these assays?
PLK1 PBD block: 27µM*; BRCA1 expr act: 0%; VDR inhibitor: inconclusive; Tb PFK inh: -16%

Results for O=C(OCc1ccccc1)N1CCCC2CC1c1ccccc12 (stereo not given) ?
PLK1 PBD block: -3%; BRCA1 expr act: 0%

What do the screens show for `O=C(Nc1ncc([N+](=O)[O-])s1)c1cccs1`?
PLK1 PBD block: -8%; BRCA1 expr act: inconclusive; VDR inhibitor: -12%; Tb PFK inh: -1%

What do the screens show for `O=C(NCc1ccc(F)cc1)c1cc(C2CCCCN2C(=O)c2ccc(Cl)cc2)on1` (stereo not given)?
PLK1 PBD block: -4%; BRCA1 expr act: 0%
